Test results reported in PubChem BioAssay (EPA / NIEHS).
Values joined by “and” are separate entries in the source; they are usually repeats but may differ in a detail not shown here. Equal values may be shown once. Active and inactive are the calls of the source. How the source made its calls: active means hit-call score of the fitted dose curve at least 0.9, where 1 is the maximum; inactive means score below 0.9.

read-out: growth arrest and DNA damage 45 (GADD45G), GADD45G (gene 10912); assay: LTEA_HepaRG_GADD45G: Life Technologies and Expression Analysis (LTEA) Assay for growth arrest and DNA damage 45 (GADD45G) using HepaRG (AID 2283499); details: mRNA level, 48 h; actives raise or lower the signal
How it was run: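 Gain or loss of GADD45G mRNA, quantified by TaqMan qRT-PCR against three housekeeping genes, is fitted in both directions relative to 0.5% DMSO. Human HepaRG cultures receive test chemical for 48 h at up to 100 uM.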

SMILES | AC50 | outcome
N#Cc1cc(Br)c(O)c(Br)c1 | 71.4 µM (active) | –
CCOC(=O)C(Cl)Cc1cc(-n2nc(C)n(C(F)F)c2=O)c(F)cc1Cl (stereo not given) | – | inactive
CC(C)Oc1cc(-n2nc(C(C)(C)C)oc2=O)c(Cl)cc1Cl | 77.8 µM (active) | –
COc1nc(NC(C)C)nc(NC(C)C)n1 | – | inactive
C=CCC1=C(C)C(OC(=O)C2C(C=C(C)C)C2(C)C)CC1=O (stereo not given) | – | inactive
CCc1nn(C)c(C(=O)NCc2ccc(C(C)(C)C)cc2)c1Cl | 0.6 µM (active) | –
COc1cnc(OC)n2nc(NS(=O)(=O)c3c(OCC(F)F)cccc3C(F)(F)F)nc12 | – | inactive
CCOC(=O)CC(SP(=S)(OC)OC)C(=O)OCC (stereo not given) | – | inactive
Cc1cc(Cl)ccc1OCC(=O)O | – | inactive
COP(=S)(OC)Oc1nc(Cl)c(Cl)cc1Cl | – | inactive
CO/C=C(/C(=O)OC)c1ccccc1Oc1cc(Oc2ccccc2C#N)ncn1 | 78 µM (active) and 80.2 µM (active) and 73.5 µM (active) | –
CNC(=O)ON=CC(C)(C)SC | – | inactive
CC(Oc1ccc(Cl)cc1Cl)C(=O)O (stereo not given) | – | inactive
CCCCNC(=O)OCC#CI | – | inactive
COC(=O)c1ccccc1C(=O)OC | – | inactive
CN(C)C(=S)SSC(=S)N(C)C | – | inactive
CCCCC(CC)COC(=O)c1ccccc1C(=O)OCC(CC)CCCC (stereo not given) | – | inactive
C=CCC1=C(C)[C@@H](OC(=O)[C@@H]2[C@@H](C=C(C)C)C2(C)C)CC1=O | – | inactive
CON(C)C(=O)Nc1ccc(Cl)c(Cl)c1 | – | inactive
C#CCOS(=O)OC1CCCCC1Oc1ccc(C(C)(C)C)cc1 (stereo not given) | 12.7 µM (active) | –
